Source: PubChem BioAssay
Only some compounds are listed: those with a hit (about 4.8% of all), similar ones and a draw of the others.
TGFb inhibitor: TGF-b pathway inhibition; HepG2 CAGA-GFP TGF-b/SMAD3 reporter, GFP fluorescence, 18 h; TGF-beta stimulated, 500 pg/mL final; Potency, µM (top dose mostly 46.1 µM), hits mostly inhibitors; 410,000 compounds, 1.2% hits; AID 588855; note: nearly all actives have a fitted effect of over 65% in size
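HEPG2 CAGA-GFP reporter cells (1000/well, DMEM with 1% FBS) received compounds, then recombinant TGF-beta at 500 pg/mL final for 18 hours at 37 degrees C. Per-cell GFP summed per well was normalised to unstimulated and stimulated DMSO controls before curve fitting.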
HepG2 viability: counter-screen for TGF-b inhibitors: cytotoxicity in HepG2 cells. HepG2 CAGA-GFP viability, ATP luminescence, 18 h. 410,000 compounds, 0.76% hits. Potency, µM (series often up to 46.1 µM), most hits filed as cytotoxic
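HepG2 CAGA-GFP cells (1000/well, DMEM with 1% FBS) received compound, then TGF-beta at 500 pg/mL final, and were incubated 18 hours at 37 degrees C. Viability was read by CellTiter-Glo luminescence. Media-only wells were set as complete cell-killing and DMSO as no toxicity.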
ATXN viability: viability counter-screen for ATXN expression inhibitors; S2 cells (HEK-293 line with an ATXN2-luciferase reporter) viability, CellTiter-Fluor protease fluorescence, 24 h; Potency, µM (doses to about 56.7 µM), hits mostly cytotoxic; 400,000 compounds, 0.49% hits; note: nearly all actives have a fitted effect of over 40% in size
DRD3 agonist: agonists of human D3 dopamine receptor | P35462 | D3R DiscoveRx beta-arrestin cells, luminescence, 90 min | max activation, % | 410,000 compounds, 0.58% hits; in the data active = max activation above about 30%
Target sequence (P35462 whole entry, looked up): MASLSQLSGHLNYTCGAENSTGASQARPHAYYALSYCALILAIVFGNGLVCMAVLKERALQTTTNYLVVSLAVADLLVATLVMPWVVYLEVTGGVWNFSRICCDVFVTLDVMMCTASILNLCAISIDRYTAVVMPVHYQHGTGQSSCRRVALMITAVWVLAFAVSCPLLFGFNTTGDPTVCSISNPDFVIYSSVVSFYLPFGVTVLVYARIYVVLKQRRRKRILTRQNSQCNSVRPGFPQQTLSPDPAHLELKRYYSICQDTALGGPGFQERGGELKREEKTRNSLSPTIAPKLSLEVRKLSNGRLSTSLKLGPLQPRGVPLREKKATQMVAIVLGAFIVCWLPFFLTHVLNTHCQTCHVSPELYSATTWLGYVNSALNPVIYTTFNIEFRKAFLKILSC
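Agonist-mode cell screen: cells plated at 1500/well and incubated overnight at 37 °C, then exposed to library compounds for 90 min at 37 °C. Detection reagent was added for 30–60 min at room temperature, and luminescence was read.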
ATXN2 expr inh: ATXN2 expression inhibition. HEK-293 ATXN2-luciferase reporter, luminescence, 24 h. 360,000 compounds, 0.72% hits. AID 1745845. Potency, µM (titrated, usually from 57 µM), actives largely listed as inhibitors; note: nearly all actives have a fitted effect of over 55% in size
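ATXN2-luciferase reporter cells (luciferase flanked by upstream and downstream ATXN2 gene portions) were treated 24 h at 37 °C with compounds at up to 57 uM. SteadyGlo luminescence gave expression; GF-AFC fluorescence gave viability.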
D3 antag: D3 dopamine receptor (human) antagonism. P35462. D3R cells, DiscoveRx beta-arrestin luminescence, antagonist mode; active compounds read low. max response, negative = inhibition, %. 360,000 compounds, 2.5% hits; in the data active = max response below about -50%; inconclusive = no clear call, values can overlap the other calls
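Cells expressing the human receptor were seeded at 1500 cells/well, incubated overnight at 37 degrees C in 5% CO2, then exposed to library compounds with dopamine controls for 90 minutes at 37 degrees C before luminescent detection.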
A number is an active result; - = inactive; ? = inconclusive; . = no result given; ! = a repeat was not active; [ ] = dose if it differs, or a comment. Unless noted, calls come from the whole dose curve; as a rule, active = well fitted curve in the direction sought with a large enough effect; inconclusive = small, poorly fitted or top-dose-only effect, or another doubt; inactive = no such curve, though single readings can be large; an effect the other way counts as inactive or inconclusive.

SMILES | TGFb inhibitor | HepG2 viability | ATXN viability | DRD3 agonist | ATXN2 expr inh | D3 antag
CCN(CC)CCC(c1ccc(N(C)C)cc1)c1c(OC)cc(OC)c2ccc(=O)oc12 (stereo unspecified) | - | - | 10µM | - | - | -
Cc1ccc(/C=C/C(=O)c2ccccc(=O)c2O)cc1C | 10µM | - | ? | - | ? | -
Cc1ccc(SCC(=O)Nc2ccc(S(=O)(=O)Nc3ncccn3)cc2)cc1 | - | - | - | - | . | -
CCCCc1nn2c(=O)cc(COC(=O)CNC(=O)c3ccccc3C)nc2s1 | - | - | - | - | - | .
Cc1[nH]nc2c1C(c1ccco1)C(C#N)=C(N)O2 (stereo unspecified) | - | - | - | - | - | -
CC(C)(C)OC(=O)N[C@H]1CCCCCC=C[C@@H]2C[C@@]2(C(=O)NS(=O)(=O)C2CC2)NC(=O)[C@@H]2C[C@@H](OC(=O)N3Cc4cccc(F)c4C3)CN2C1=O | . | . | . | . | - | .
COc1ccc(-c2nc(CN3CCN(Cc4cccc(Cl)c4)CC3)c(C)o2)cc1 | - | - | . | - | . | -60.3
CN(Cc1ccco1)C(=O)c1cc(NC(=O)C2CCC2)c2c(c1)nc(-c1ccncc1)n2C | . | . | - | . | . | .
Brc1ccccc1OCCCN1CCCC1 | - | - | . | - | - | ?
COCCn1c(SCC(=O)c2ccc3c(c2)OCCO3)nnc1C(C)C | - | - | - | - | - | -
Cc1ccc(NCc2nnc(SCC(=O)Nc3ccccc3)n2CC2CCCO2)c(C)c1 (stereo unspecified) | - | - | - | - | - | -
O=C(Nc1cccc(C(F)(F)F)c1)Oc1ccc(Cl)c2cccnc12 | 7.08µM | 14.1µM | - | - | ? | -61.7
CCCCCCN1CCN(C2CN(C3CCCCC3)S(=O)(=O)C2)CC1 (stereo unspecified) | ? | - | - | - | - | -117
Cc1cccc(C)c1OCC(O)CN1CCN(c2ccccc2)CC1 (stereo unspecified) | - | - | - | 63 | - | -
NC(=O)c1c(NC(=S)Nc2ccccc2)sc2c1CCCC2 | - | - | - | - | - | -
COc1ccc(OC)c(S(=O)(=O)ON2C(=O)c3ccccc3C2=O)c1 | ? | - | ? | - | - | -97
CC(C)C(c1nnnn1C1CCCCC1)N1CCOCC1 (stereo unspecified) | - | - | ? | - | - | -
CSCC(=O)NC1CCCN(C2Cc3ccccc3C2)C1 (stereo unspecified) | ? | 7.94µM | ? | - | - | -
CC(NC(=O)C1CCOCC1)c1nnc2n1CCN(Cc1ccc(F)cc1)CC2 (stereo unspecified) | . | . | - | . | . | .
Cc1ccc(N(CC(=O)Nc2ccc3c(c2)OCCO3)S(C)(=O)=O)cc1 | - | - | - | - | - | -89.2
CN(C)c1cc(=O)n2c(n1)SCCC2 | - | - | - | - | - | -
COCc1c(C(=O)N2CCN(C3CCCCC3)CC2)cnn1-c1ncc(C)c(-c2cccs2)n1 | . | . | - | . | . | .
CCCn1ncc(CN2CCC(C(=O)Nc3cccc(-c4cccc(F)c4)c3)CC2)c1C | ? | 18µM | - | - | ? | -
Cc1ccc(C(=O)CSc2nnc(COc3ccccc3)o2)cc1 | - | 6.3µM | - | - | - | -
Cc1cccc(NC(=O)CSc2nc3ccccc3c3nc(CCn4cncc4C)nn23)c1 | ? | 13µM | . | - | ? | .
SMILES | TGFb inhibitor | HepG2 viability | ATXN viability | DRD3 agonist | ATXN2 expr inh | D3 antag
COc1ccccc1NC(=O)C1=C(C)Nc2nc3ccccc3n2C1c1ccccc1Cl (stereo unspecified) | - | - | - | - | - | .
COc1ccc(OC(C)C(=O)N(C)Cc2nc(-c3ccc(OC)cc3)no2)cc1 (stereo unspecified) | - | - | - | 40 | - | -
COc1cccc2cc(C(=O)OC(C)C(=O)c3ccc(C)cc3)c(=O)oc12 (stereo unspecified) | - | - | - | - | - | -
COc1ccc(Cc2ccc(NC(N)=O)cc2)cc1-c1cccc(Cl)c1 | . | . | . | . | - | .
N#CSCC(=O)O | . | . | - | . | - | .
COc1cccc(CN2C(=O)NC(C)(C3CCN(Cc4cc(F)cc(F)c4)CC3)C2=O)c1OC (stereo unspecified) | . | . | - | . | . | .
OC(c1cccnc1)c1ccc2c(c1)CN(Cc1ccc(-c3ccccc3Cl)o1)CCO2 (stereo unspecified) | . | . | - | . | . | .
CO/N=C(\C(=O)N[C@@H]1C(=O)N2C(C(=O)O)=C(CSc3nc(=O)c(O)nn3C)CS[C@H]12)c1csc(N)n1 | . | . | - | - | - | .
COc1ccccc1Nc1ccc(C(=O)O)cc1[N+](=O)[O-] | - | - | - | - | - | -58.9
CCc1nc2cc(C(=O)N[C@H]3CCCCNC3=O)cc(NC(=O)c3ccccc3OC)c2n1C | . | . | - | . | . | .
O=C(CCN1C(=O)/C(=C/c2ccccc2)SC1=S)Nc1ccccn1 | - | - | - | - | - | -
OC1(c2cccc(C(F)(F)F)c2)CCN(c2ncnc3c2[nH]c2ccc(F)cc23)CC1 | ? | 20µM | - | 39.6 | - | -
CC(O)[C@H]1CC[C@H]2[C@@H]3CC[C@@H]4C[C@@H](O)CC[C@]4(C)[C@H]3CC[C@]12C (stereo partly specified) | . | . | . | - | . | .
CC(C)(C)n1nnnc1C(c1ccccc1OC(F)(F)F)N1CCN(C/C=C/c2ccccc2)CC1 (stereo unspecified) | ? | - | ? | - | - | -
Cc1ccccc1NC(=O)Nc1nnc(N2CCCCCC2)s1 | - | - | - | - | - | .
Cc1ccc(-n2c(Cc3cccn3C)nnc2SCC(=O)N2CCN(c3ccccc3)CC2)cc1 | - | - | - | - | - | -78.7
NC1=N[C@@]2(c3cc(NC(=O)c4ccc(F)cn4)ccc3F)COC[C@@H]2CS1 | . | . | . | . | - | .
CN(/N=C/c1cc(Br)cc(Br)c1O)c1cccc(C(F)(F)F)n1 | ? | 3.2µM | . | - | ? | ?
CCOC(=O)C1CCCN(CCC(=O)Nc2c(C(=O)OC)[nH]c3cc(OC)ccc23)C1 (stereo unspecified) | - | - | - | - | - | -
O=C(Nc1ccc2c(c1)OCCO2)C(CCc1ccccc1)N1CCN(c2ccc(F)cc2)CC1 (stereo unspecified) | ? | - | ? | - | - | -
Oc1ccc(CCNc2ncnc3ccc(Cl)cc23)cc1 | - | - | ? | 51.7 | - | -
COc1ccc(C(=O)N2CCCc3ccccc32)cc1Br | - | - | 0.22µM | - | - | -
CC1CN(Cc2cccn2-c2cccnc2)Cc2cc(Cl)ccc2O1 (stereo unspecified) | . | . | - | . | . | .
COc1ccc2nc(N(CCN(C)C)C(=O)c3ccc4ccccc4c3)sc2c1 | - | - | - | - | . | -63
Cc1ccc(NC(=O)N2CCC(CN3CCCCCC3)CC2)c(Cl)c1 | - | - | . | - | . | .
COc1cccc(NC(=O)CSc2nc(=O)[nH]c3c2CCCC3)c1 | - | - | . | - | . | .
COc1ccccc1N1CCN(C(=O)CCC(=O)N2CCN(c3ccccc3OC)CC2)CC1 | - | - | - | - | . | -
CC(=O)Nc1ccc(S(=O)(=O)Nc2ccc(Cl)cn2)cc1 | - | - | ? | - | - | -
